Results filed as inconclusive are left out. Activity calls are given as the source filed them. The calls were made as follows, unless noted: active = hit-call score of the fitted dose curve at least 0.9, where 1 is the maximum; inactive = score below 0.9.
Assay: STM_H9_CystineISnorm_perc: Stemina devTOX quickPredict H9 human embryonic stem cell (hESC)-based Assay for Cystine (CYSS) Metabolite Biomarker, Normalized (AID 2283713)
Method in brief: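 Cells are held undifferentiated and treated for 72h, receiving fresh medium with compound every 24h. Cystine secreted during the final day is quantified by UPLC-HRMS against a labeled spike-in, then expressed relative to the DMSO vehicle median.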

Structure (SMILES)	AC50	outcome
Cc1nn(C)c(Oc2ccccc2)c1C=NOCc1ccc(C(=O)OC(C)(C)C)cc1	0.128 µM (active)	
CCCCCOC(=O)COc1cc(N2C(=O)C3=C(CCCC3)C2=O)c(F)cc1Cl		inactive
CC(C)(c1ccc(O)cc1)c1ccc(O)cc1		inactive
S=C(S)NCCNC(=S)S.[Mn+2].[S-]C([S-])=NCCN=C([S-])[S-].[Zn+2]		inactive
CCNc1nc(N)nc(Cl)n1		inactive
COC(=O)c1ccc(I)cc1S(=O)(=O)NC(=O)Nc1nc(C)nc(OC)n1		inactive
CCSC(=O)N(CC(C)C)CC(C)C		inactive
CCCCOC(=O)C(C)Oc1ccc(Oc2ccc(C(F)(F)F)cn2)cc1 (stereo unspecified)		inactive
CSC(=O)c1cccc2nnsc12	81.4 µM (active)	
COC(=O)CSc1cc(N=c2sc(=O)n3n2CCCC3)c(F)cc1Cl	83 µM (active)	
Oc1ccc(C(c2ccc(O)cc2)C(Cl)(Cl)Cl)cc1		inactive
COC(=O)c1ccccc1C(=O)O		inactive
N[C@@H](Cc1cc(I)c(Oc2ccc(O)c(I)c2)c(I)c1)C(=O)O		inactive
O=C(Nc1ccc([N+](=O)[O-])cc1Cl)c1cc(Cl)ccc1O		inactive
CCN(Cc1c(F)cccc1Cl)c1c([N+](=O)[O-])cc(C(F)(F)F)cc1[N+](=O)[O-]		inactive
S=C([S-])NCCNC(=S)[S-].[Mn+2]		inactive
C#CCOC(=O)[C@@H](C)Oc1ccc(Oc2ncc(Cl)cc2F)cc1	11.1 µM (active)	
CC(C)(C)[C@@H](O)[C@@H](Cc1ccc(Cl)cc1)n1cncn1		inactive
CCCCC(CC)COC(=O)c1ccccc1C(=O)O (stereo unspecified)	250 µM (active)	
CC(C)CCCCCCc1ccc(O)cc1	70 µM (active)	
CN(C)C(=O)Nc1ccc(Cl)c(Cl)c1	70.5 µM (active)	
N#CSCSc1nc2ccccc2s1	15.2 µM (active)	
O=C(O)C1(C(=O)Nc2ccc(Cl)cc2Cl)CC1		inactive
C[C@]12C[C@H](O)[C@H]3[C@@H](CCC4=CC(=O)CC[C@@]43C)[C@@H]1CC[C@@H]2C(=O)CO	81.5 µM (active)	
C=CCOC(Cn1ccnc1)c1ccc(Cl)cc1Cl (stereo unspecified)		inactive
CCCCOC(=O)[C@@H](C)Oc1ccc(Oc2ccc(C(F)(F)F)cn2)cc1	42.8 µM (active)	

Assay: STM_H9_OrnCyssISnorm_ratio: Stemina devTOX quickPredict H9 human embryonic stem cell (hESC)-based Assay for Ornithine (ORN):Cystine (CYSS) Ratio (AID 2283714; active = hit-call score of the fitted dose curve at least 0.9, where 1 is the maximum)
Method in brief: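 Ratio of internal-standard-normalized ornithine to cystine, measured by UPLC-HRMS in spent media from the last 24 h. H9 cells kept pluripotent, dosed 72 h with daily media and compound renewal; DMSO 0.1% serves as baseline.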

Structure (SMILES)	AC50	outcome
Cc1nn(C)c(Oc2ccccc2)c1C=NOCc1ccc(C(=O)OC(C)(C)C)cc1	0.0589 µM (active)	
CCCCCOC(=O)COc1cc(N2C(=O)C3=C(CCCC3)C2=O)c(F)cc1Cl		inactive
CC(C)(c1ccc(O)cc1)c1ccc(O)cc1		inactive
S=C(S)NCCNC(=S)S.[Mn+2].[S-]C([S-])=NCCN=C([S-])[S-].[Zn+2]		inactive
CCNc1nc(N)nc(Cl)n1		inactive
CCSC(=O)N(CC(C)C)CC(C)C		inactive
CCCCOC(=O)C(C)Oc1ccc(Oc2ccc(C(F)(F)F)cn2)cc1 (stereo unspecified)		inactive
CSC(=O)c1cccc2nnsc12	78.6 µM (active)	
COC(=O)CSc1cc(N=c2sc(=O)n3n2CCCC3)c(F)cc1Cl	80 µM (active)	
COC(=O)c1ccccc1C(=O)O		inactive
N[C@@H](Cc1cc(I)c(Oc2ccc(O)c(I)c2)c(I)c1)C(=O)O		inactive
O=C(Nc1ccc([N+](=O)[O-])cc1Cl)c1cc(Cl)ccc1O		inactive
CCN(Cc1c(F)cccc1Cl)c1c([N+](=O)[O-])cc(C(F)(F)F)cc1[N+](=O)[O-]		inactive
S=C([S-])NCCNC(=S)[S-].[Mn+2]		inactive
C#CCOC(=O)[C@@H](C)Oc1ccc(Oc2ncc(Cl)cc2F)cc1	86.9 µM (active)	
CC(C)(C)[C@@H](O)[C@@H](Cc1ccc(Cl)cc1)n1cncn1	88.7 µM (active)	
CCCCC(CC)COC(=O)c1ccccc1C(=O)O (stereo unspecified)	283 µM (active)	
CC(C)CCCCCCc1ccc(O)cc1	75.7 µM (active)	
CN(C)C(=O)Nc1ccc(Cl)c(Cl)c1	82.4 µM (active)	
N#CSCSc1nc2ccccc2s1	16.4 µM (active)	
O=C(O)C1(C(=O)Nc2ccc(Cl)cc2Cl)CC1	9.92 µM (active)	
C[C@]12C[C@H](O)[C@H]3[C@@H](CCC4=CC(=O)CC[C@@]43C)[C@@H]1CC[C@@H]2C(=O)CO	93.8 µM (active)	
CCCCOC(=O)[C@@H](C)Oc1ccc(Oc2ccc(C(F)(F)F)cn2)cc1	52.8 µM (active)	

Assay: CEETOX_H295R_MTT_cell_viability: Viability Assessment in the CeeTox HT-H295R MTT Assay (AID 2283718);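 as to AC50: curve fitted both ways so AC50 may mark viability loss or gain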
Method in brief: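 MTT reduction (0.5 mg/ml, 4 h at 37 C; absorbance at 570 and 650 nm) gave viability as background-corrected percent change versus controls. H295R cells had 48 h forskolin (10 uM) prestimulation, then 48 h chemical exposure at 0.1% DMSO.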

Structure (SMILES)	outcome	AC50
CCCCCOC(=O)COc1cc(N2C(=O)C3=C(CCCC3)C2=O)c(F)cc1Cl	inactive	
CC(C)(c1ccc(O)cc1)c1ccc(O)cc1	inactive	
S=C(S)NCCNC(=S)S.[Mn+2].[S-]C([S-])=NCCN=C([S-])[S-].[Zn+2]		1.19 µM (active)
CCNc1nc(N)nc(Cl)n1	inactive	
CSC(=O)c1cccc2nnsc12	inactive	
Oc1ccc(C(c2ccc(O)cc2)C(Cl)(Cl)Cl)cc1	inactive	
COC(=O)c1ccccc1C(=O)O	inactive	
O=C(Nc1ccc([N+](=O)[O-])cc1Cl)c1cc(Cl)ccc1O	inactive	
CCN(Cc1c(F)cccc1Cl)c1c([N+](=O)[O-])cc(C(F)(F)F)cc1[N+](=O)[O-]		13.3 µM (active)
S=C([S-])NCCNC(=S)[S-].[Mn+2]	inactive	
C#CCOC(=O)[C@@H](C)Oc1ccc(Oc2ncc(Cl)cc2F)cc1	inactive	
CC(C)(C)[C@@H](O)[C@@H](Cc1ccc(Cl)cc1)n1cncn1	inactive	
CCCCC(CC)COC(=O)c1ccccc1C(=O)O (stereo unspecified)	inactive	
CN(C)C(=O)Nc1ccc(Cl)c(Cl)c1	inactive	
C[C@]12C[C@H](O)[C@H]3[C@@H](CCC4=CC(=O)CC[C@@]43C)[C@@H]1CC[C@@H]2C(=O)CO	inactive	
C=CCOC(Cn1ccnc1)c1ccc(Cl)cc1Cl (stereo unspecified)	inactive	
CCCCOC(=O)[C@@H](C)Oc1ccc(Oc2ccc(C(F)(F)F)cn2)cc1	inactive	
